Compound activity as filed in PubChem BioAssay.
Most compounds without a hit are left out; they make up all but 4.1% or so of the library.
hgDAF-12 ag = H. glycines DAF-12 receptor agonists, primary screen, cell-based, luminescence, HEK293, GAL4 fusion, UAS-luciferase. Nuclear hormone receptor DAF-12 (Heterodera glycines), GAL4 fusion. HEK293 GAL4-hgDAF12 UAS-luciferase reporter, agonist luminescence; normalized to butyrate control. activation, % at 6.8 µM. actives 1.8% (n = 370,000). AID 687014, 2013;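 active = activation above a cutoff set at the mean of all screened compounds plus 3 SD, cut at about 10% in these data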;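 also: 0% = DMSO wells and 100% = sodium butyrate wells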
ssDAF12 agonist = S. stercoralis DAF-12 nuclear receptor activators, primary screen, cell-based, luminescence, HEK293, GRIP1 co-expression, lit1-tk-luc; Nuclear hormone receptor DAF-12 (Strongyloides stercoralis); HEK293 ssDAF-12/GRIP1 lit1-tk-luc reporter; % of 3 µM dafachronic acid response; activation, % at 6.8 µM; actives 1% (n = 370,000); AID 652126, 2013;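 active = activation above the mean over all tested compounds plus 3 SD, cut at about 0.9% in these data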;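 also: 0% = DMSO-only wells and 100% = 3 µM delta7-dafachronic acid wells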
DAX1 inh-1 = DAX1 (NR0B1) inhibitors on StAR promoter, primary screen, cell-based, luminescence, SF-1 (NR5A1), full-length DAX-1; inhibition, % at 6.8 µM; HEK293T StAR-luciferase reporter, SF-1/DAX-1 repression relief; actives 1.1% (n = 370,000); AID 652010, 2013;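 active = inhibition above the mean over all tested compounds plus 3 SD, cut at about 3.6% in these data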;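 also: 0% = DAX-1 cells with DMSO and 100% = cells lacking DAX-1 with DMSO; higher inhibition means more luminescence from relief of DAX-1 repression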
hcDAF12 agonist = H. contortus DAF-12 nuclear receptor activators, primary screen, cell-based, luminescence, HEK293, lit1-tk-luc reporter; activation, % at 6.8 µM; actives 1.4% (n = 370,000); AID 652067, 2013; HEK293 hcDAF-12 lit1-tk-luc reporter; 0% DMSO, 100% Δ7-dafachronic acid;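 active = activation above the mean of all tested compounds plus 3 SD, cut at about 5.5% in these data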;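 also: 100% = response to 3 µM Δ7-dafachronic acid high control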
DAX1 inh-2 = DAX1 (NR0B1) inhibitors, primary screen, cell-based, HEK293, Gal4-DAX1, luciferase luminescence; Nuclear receptor subfamily 0 group B member 1 (Homo sapiens), P51843; HEK293 Gal4-DAX1 luciferase reporter; inhibition, % at 6.75 µM; actives 0.99% (n = 340,000); AID 504766, 2011;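 active = inhibition above the mean over all tested compounds plus 3 SD, cut at about 4.2% in these data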;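 also: 0% = DAX1-transfected cells with DMSO and 100% = empty-vector control cells with DMSO; inhibition shows as a rise in luminescence from relieved DAX1 repression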
LXRb hcDAF ctr = LXR agonists, Gal4 luciferase reporter, confirmation, counter-screen for hcDAF-12 agonist project, cell-based, luminescence, HEK293, H. contortus campaign; shares compounds with hcDAF12 agonist; 3,400 tested, under 10 active; activation, % at 6.8 µM; HEK293 Gal4-LXR tk-luc reporter, 24 h; normalized: DMSO 0%, positive control 100%;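 active = mean percent activation of the reporter above a cutoff set as the average over tested compounds plus their standard deviation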
Target sequence (P55055 whole entry, looked up, the tested form may be a part): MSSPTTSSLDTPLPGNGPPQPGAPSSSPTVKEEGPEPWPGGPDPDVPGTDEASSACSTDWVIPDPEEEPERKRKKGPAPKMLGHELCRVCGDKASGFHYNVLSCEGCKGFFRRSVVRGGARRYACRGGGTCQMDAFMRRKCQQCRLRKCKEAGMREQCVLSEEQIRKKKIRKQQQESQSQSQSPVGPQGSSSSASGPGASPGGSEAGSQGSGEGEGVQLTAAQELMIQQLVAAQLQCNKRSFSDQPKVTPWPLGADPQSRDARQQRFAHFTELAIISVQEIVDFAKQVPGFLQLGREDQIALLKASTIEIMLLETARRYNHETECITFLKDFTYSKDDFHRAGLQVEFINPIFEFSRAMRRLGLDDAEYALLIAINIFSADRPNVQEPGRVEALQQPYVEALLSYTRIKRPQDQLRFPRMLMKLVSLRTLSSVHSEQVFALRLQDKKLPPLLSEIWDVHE
hcDAF12 ag = H. contortus DAF-12 receptor agonists, confirmation, cell-based, luminescence, HEK293, lit1-tk-luc, triplicate; activation, % at 6.8 µM; HEK293 hcDAF-12 lit1-tk-luc reporter; % of Δ7-dafachronic acid response; actives 61% (n = 3,400); shares compounds with hcDAF12 agonist; AID 743032, 2013;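 active = mean activation across triplicate tests above the threshold derived from the earlier primary screen, cut at about 5.5% in these data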;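 also: 0% = DMSO only wells and 100% = 3 µM Δ7-dafachronic acid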
An asterisk follows results filed as active; / = no result shown.

SMILES | hgDAF-12 ag | ssDAF12 agonist | DAX1 inh-1 | hcDAF12 agonist | DAX1 inh-2 | LXRb hcDAF ctr | hcDAF12 ag
Cn1c2ccc(F)cc2c2nnc(SCCN3CCCCC3)nc21 | 5 | 1.1* | 1 | 8.2* | 2 | 0 | 6.9*
CCOC(=O)CNC(=O)N(C)[C@H]1C[C@H]2c3[nH]c4c(-c5ccccc5)cccc4c3CCN2C(=O)[C@H]1[C@H](C)O | 5 | -1 | -1 | -2 | / | / | /
C=CCn1cccc(C(=O)Nc2ccc(Cl)cc2)c1=O | 3 | -1 | -1 | -1 | -2 | / | /
CC(C)c1ccc(NC(=O)COc2nncc3ccccc23)cc1 | -3 | -1 | 0 | 0 | -1 | / | /
COC(=O)[C@]12C[C@H](CC(=O)NCCc3ccccc3OC)C(=O)N(Cc3ccc4c(c3)OCO4)C1=C[C@H](C(C)(C)C)O[C@@H]2C | -1 | 0 | -2 | -1 | / | / | /
O=C(C1=NN[C@@H]2C(=O)N(c3cccc(F)c3)C(=O)[C@H]12)c1ccc2ccccc2n1 | 3 | 1 | 2 | 9.0* | 0 | 0 | 3
CCOCC(=O)NC(=O)N1C[C@H]2CON(C)[C@H]2C[C@H]1c1ccc(OC)cc1 | 1 | -1 | 0 | 0 | / | / | /
COc1ccc(NC(=S)c2ccc3ccccc3n2)cc1 | / | / | / | / | 3 | / | /
COC(=O)c1cc(-c2ccccc2OC)c(=O)n2c1CCC2 | 3 | -2 | -1 | 1 | / | / | /
CN1C(=O)c2cc(NC(=O)Nc3ccccc3)ccc2OC[C@H]2O[C@@H](CC(=O)NCC(F)(F)F)CC[C@@H]21 | -1 | -2 | 1 | 2 | / | / | /
COc1ccc(Cl)cc1NC(=O)c1cc(-c2ccccc2)on1 | 1 | -1 | 0 | 5 | 3 | / | /
CSCC[C@H](N)C(=O)N1CCC(C(=O)N[C@@H](C)C(=O)NCc2ccc(F)cc2)CC1 | 1 | -2 | 0 | 1 | 3 | / | /
O=C1NC(=Nc2ccc(O)cc2)S/C1=C/c1ccco1 | -1 | -1 | -2 | 2 | -1 | / | /
COc1ccccc1C(=O)O/N=C(\N)c1ccccn1 | 8 | 2.7* | 2 | 11* | -2 | 1 | 5.9*
Cc1ccc(S(=O)(=O)Nc2c(C(=O)O)[nH]c3ccccc23)c(C)c1 | 5 | 1.1* | 0 | 6.7* | 2 | 0 | 2
CC(=O)Nc1sc2c(c1-c1nc3ccccc3s1)CNC2 | 2 | 1.6* | / | 16* | / | 0 | 9.8*
COC(=O)[C@]12CCCCC=C1N(Cc1ccc(OC)cc1)C(=O)[C@@H]2CC(=O)NCCC(C)C | 1 | -1 | 0 | -2 | / | / | /
COC(=O)[C@]12C[C@H](CC(=O)NCc3ccc(C)o3)C(=O)N(Cc3ccc(Cl)cc3Cl)C1=C[C@H](COCc1ccccc1)O[C@@H]2C | 4 | -1 | -1 | -3 | / | / | /
O=C(NCCc1nc2ccccc2n1CCOc1cc(F)ccc1F)C1CCCCC1 | 2 | -2 | / | -1 | / | / | /
COc1nc(OC)nc(N2CCC(C(=O)NCc3ccccc3OC)CC2)n1 | 4 | 0 | 0 | -2 | / | / | /
O=C1C=C(Nc2ccc(O)cc2)C(=O)c2ccccc21 | 7 | 1 | -1 | 8.8* | 0 | 1 | 6.6*
CCOC(=O)c1cc2ccc3ccccc3c2s1 | 11* | 1.3* | 2 | 7.2* | 3 | 1 | 11*
COc1ccccc1C(=O)Nc1ccc(Br)cc1C | 11* | 1 | 0 | 7.0* | 2 | 0 | 9.6*
CCOc1ccc2nc(SCC(=O)Nc3ccc4c(c3)OCCO4)[nH]c2c1 | 3 | -1 | 0 | 7.3* | 0 | 0 | 1
O=C1Nc2ccccc2SC1c1ccccc1 (centres undefined) | 0 | -1 | 0 | -2 | 0 | / | /
SMILES | hgDAF-12 ag | ssDAF12 agonist | DAX1 inh-1 | hcDAF12 agonist | DAX1 inh-2 | LXRb hcDAF ctr | hcDAF12 ag
CCOC(=O)c1cccc(NC(=O)CN(C)S(=O)(=O)c2cc3ccccc3s2)c1 | -1 | -2 | -1 | -2 | / | / | /
CN1C(=O)c2cc(NS(C)(=O)=O)ccc2OC[C@H]2O[C@@H](CC(=O)NCc3ccc(-c4ccccc4)cc3)CC[C@@H]21 | 0 | 0 | 0 | 1 | / | / | /
Oc1ccc(-c2nccc(-c3cccs3)n2)cc1 | 14* | 1.0* | 2 | 12* | 4.8* | 1 | 11*
Cc1nn(-c2nc3ccccc3s2)c(N)c1Sc1ccc(F)cc1 | 7 | 1 | 2 | 6.6* | 3 | 1 | 14*
CCc1ccc(/C=C/C(=O)c2ccc(N3CCOCC3)cc2)cc1 | 3 | -2 | 0 | 6.8* | -2 | 0 | 1
Cc1cc(NC(=O)CSc2nc3sc4c(c3c(=O)n2C)CCCC4)no1 | -4 | -1 | 0 | -2 | 0 | / | /
COc1ccc(NC2=C(NC(C)=O)C(=O)c3ccccc3C2=O)cc1 | 0 | -1 | -1 | -1 | -1 | / | /
O=C(CN1C(=O)C2C3C=CC(C4CC34)C2C1=O)Nc1cnc2ccccc2c1 (centres undefined) | 1 | 0 | 0 | 7.5* | 3 | 0 | 2
O=C(/C=C/Nc1ccc(F)c(Cl)c1)c1ccco1 | 9 | 1.7* | 1 | 8.8* | 4 | 1 | 12*
Cn1c2ccc(Cl)cc2c2nc3ccccc3nc21 | 12* | 2.4* | 3 | 8.8* | 2 | 0 | 8.5*
Cc1ccc2nc(NC(=O)COC(=O)c3ccncc3)sc2c1 | 9 | -1 | 2 | 1 | 0 | / | /
Cc1cc(Br)cn2c(Cc3ccccc3)c(-c3cccc(Cl)c3)nc12 | 3 | 0 | -1 | 7.0* | / | 0 | 2
COc1ccc(NC(=O)c2c(Cl)n(C)c3ccccc23)cc1 | 7 | 1.0* | -1 | 8.2* | -2 | 0 | 6.9*
